Inhibition data for 21 molecules are collected here from PubChem BioAssay.

Structures are written as SMILES. Unmarked numbers belong to inactive results. The rule behind the calls is not given here.

For orientation: inhibition means the drop in the measured response relative to a control, in per cent.

Pantothenate synthetase (Mycobacterium tuberculosis (strain ATCC 25618 / H37Rv)), sequence (P9WIL5 whole entry, looked up): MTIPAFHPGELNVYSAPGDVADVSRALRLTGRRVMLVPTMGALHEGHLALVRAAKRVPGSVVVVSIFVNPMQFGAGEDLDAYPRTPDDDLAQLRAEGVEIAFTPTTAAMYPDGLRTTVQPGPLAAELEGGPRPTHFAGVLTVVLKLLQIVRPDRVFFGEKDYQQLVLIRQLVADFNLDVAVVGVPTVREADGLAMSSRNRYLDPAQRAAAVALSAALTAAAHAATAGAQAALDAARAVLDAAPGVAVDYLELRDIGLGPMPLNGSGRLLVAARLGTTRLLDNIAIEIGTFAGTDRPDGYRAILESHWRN

The test concerns the target Pantothenate synthetase (Mycobacterium tuberculosis (strain ATCC 25618 / H37Rv)) (UniProt P9WIL5). Put plainly: Recombinant Mtb pantothenate synthetase (PanC) inhibitors, coupled enzyme, confirmatory (AID 375).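 Note: 0% = full reaction with vehicle and 100% = no enzyme background.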 The settings on record: coupled enzyme assay; at 10 µM, hits give high values.
With `COc1cc(S(=O)(=O)n2nnc3ccccc32)c(OC)cc1Cl`, the inhibition was 3%.
The figure for `O=S(=O)(NCC1CCCO1)c1cccc(C(F)(F)F)c1` (stereo unspecified) is 0%.
The figure for `O=S(=O)(c1ccc2c(c1)OCCO2)N1CCC(n2nnc3cc(F)ccc32)CC1` is 1%; for `CC(C)(C)SCCNC(=O)COc1ccc(Cl)cc1` it is 0%.
The value for `Cc1cc(NS(=O)(=O)c2ccc(Nc3nc(-c4sc(N)nc4C)cs3)cc2)no1` was 4%; that for `O=C1NC(c2cccnc2)C(C(=O)c2cccs2)C(O)(C(F)(F)F)N1` (stereo unspecified) was 6%.
For the molecule `COCCNC(=O)C(c1cccc(OC)c1)N(Cc1cccs1)C(=O)Cn1nnc2ccccc21` (stereo unspecified), the inhibition was 0%.
The figure for `Cc1[nH]c(=O)[nH]c(=O)c1S(=O)(=O)N(C)Cc1ccccc1` is 0%; for `Cc1cccc(N(C)C(=O)c2coc(=O)c3ccccc23)c1` it is 0%.
`CSc1nnc2c3ccccc3n(Cc3ccccc3)c2n1`: the inhibition was 7%.
Turning to `CCn1c(=O)c(C(=O)NCc2ccc(OC)cc2)c(O)c2ccccc21`, the inhibition is 3%.
The value for `COc1ccc(CCNC(=O)C2(C)CCC(=O)N2Cc2ccc3c(c2)OCO3)cc1OC` (stereo unspecified) was 1%.
The figure for `COC(=O)Nc1ccc(NC(C)=O)cc1` is 0%; for `O=C(NCCCNC1CCCCC1)c1ccc(/C=N/O)nc1` it is 0%; for `COc1ccc(C2c3sc(=O)[nH]c3SC3C4CCC(C4)C23)cc1` (stereo unspecified) it is 7%.
The figure for `CCN(CC)CCOc1cccc(C(C)C)c1` is 4%; for `COc1ccc(Cl)cc1NC(=O)CSc1nncn1-c1cccnc1` it is 9%.
With `Cc1cccnc1NC(=O)CCCN1C(=O)c2ccccc2C1=O`, the inhibition was 0%.
The figure for `COc1ccccc1NC(=O)CSC1CC(=O)N(c2ccc3c(c2)OCO3)C1=O` (stereo unspecified) is 0%.
Consider `COCCNC(=O)CCc1nc(-c2ccccc2)no1`, for which the inhibition is 0%.
Take `CCOC(=O)Nc1sc(=S)n(C)c1C`: the inhibition was 9%.
